Source: PubChem
Rows were chosen to be rich in hits. Some 18% of all compounds tested hit in one or more screens of this group.
TDP1 inh = qHTS Assay for Inhibitors of Tyrosyl-DNA Phosphodiesterase (TDP1); Tyrosyl-DNA phosphodiesterase 1 (Homo sapiens), Q9NUW8; recombinant TDP1, AlphaScreen DNA substrate cleavage; Potency, µM (doses to about 130 µM), without a hit: top-dose activity change, negative = inhibition, hits mostly inhibitors; hit rate 0.28% among 350,000; AID 485290, 2010; note: nearly all actives have a fitted effect of over 40% in size
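Recombinant human Tdp1 (E. coli-expressed, 1 nM final) preincubated with compounds 15 min at room temperature, then 5'-biotin/3'-phosphotyrosine-FITC DNA substrate (15 nM final) added for 5 min. AlphaScreen beads (10 ug/ml final) added 10 min; cleavage lowers signal.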
VDR inh = Inhibitors of the vitamin D receptor (VDR): qHTS | VDR-SRC2-3 peptide fluorescence polarization, 2 h | Potency, µM, without a hit: max response, negative = inhibition, hits mostly inhibitors | hit rate 0.93% among 400,000 | AID 504847, 2011
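Reagent solutions, kept cold and dark, are dispensed first; compounds are then pinned in at 23 nl, plates briefly spun, and incubated 2 h at ambient temperature. Inhibition of VDR–SRC2-3 peptide binding is read by fluorescence polarization.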
TDP1 cell CPT = qHTS for Inhibitors of human tyrosyl-DNA phosphodiesterase 1 (TDP1): qHTS in cells in presence of CPT; hit rate 12% among 420,000; chicken DT40 Tdp1-/-;hTDP1 cells + 20 nM CPT, ATP luminescence, 48 h; Potency, µM (doses to about 46.2 µM), for the others: at the highest dose activity change, negative = growth inhibition, usual class: inhibitors; AID 686979, 2013; note: nearly all actives have a fitted effect of over 55% in size
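Chicken DT40 Tdp1-/- cells complemented with human TDP1, 400 cells/well, exposed to compounds plus 20 nM camptothecin for at least 48 h at 37 C; viability read as ATP content by CellTiter-Glo luminescence.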
PLK1 PBD block = qHTS for Inhibitors of PLK1-PDB (polo-like kinase 1 - polo-box domain): Primary Screen; Serine/threonine-protein kinase PLK1 (Homo sapiens), P53350; Plk1 PBD binding of FITC phosphopeptide, fluorescence polarization; Potency, µM, for inactives: max response, negative = inhibition, hits mostly inhibitors; hit rate 2.8% among 360,000; note: series mostly up to about 57 µM; nearly all actives have a fitted effect of over 65% in size
GCN5L2 inh = qHTS Assay for Inhibitors of GCN5L2. Histone acetyltransferase KAT2A (Homo sapiens), Q92830. GCN5L2 HAT assay, ThioGlo1 CoA-SH fluorescence. hit rate 0.21% among 390,000. Potency, µM (highest dose often 58.9 µM), for inactives: at the top dose activity change, negative = inhibition, usual class: inhibitors. AID 504327, 2011
Target sequence (Q92830 whole entry, looked up): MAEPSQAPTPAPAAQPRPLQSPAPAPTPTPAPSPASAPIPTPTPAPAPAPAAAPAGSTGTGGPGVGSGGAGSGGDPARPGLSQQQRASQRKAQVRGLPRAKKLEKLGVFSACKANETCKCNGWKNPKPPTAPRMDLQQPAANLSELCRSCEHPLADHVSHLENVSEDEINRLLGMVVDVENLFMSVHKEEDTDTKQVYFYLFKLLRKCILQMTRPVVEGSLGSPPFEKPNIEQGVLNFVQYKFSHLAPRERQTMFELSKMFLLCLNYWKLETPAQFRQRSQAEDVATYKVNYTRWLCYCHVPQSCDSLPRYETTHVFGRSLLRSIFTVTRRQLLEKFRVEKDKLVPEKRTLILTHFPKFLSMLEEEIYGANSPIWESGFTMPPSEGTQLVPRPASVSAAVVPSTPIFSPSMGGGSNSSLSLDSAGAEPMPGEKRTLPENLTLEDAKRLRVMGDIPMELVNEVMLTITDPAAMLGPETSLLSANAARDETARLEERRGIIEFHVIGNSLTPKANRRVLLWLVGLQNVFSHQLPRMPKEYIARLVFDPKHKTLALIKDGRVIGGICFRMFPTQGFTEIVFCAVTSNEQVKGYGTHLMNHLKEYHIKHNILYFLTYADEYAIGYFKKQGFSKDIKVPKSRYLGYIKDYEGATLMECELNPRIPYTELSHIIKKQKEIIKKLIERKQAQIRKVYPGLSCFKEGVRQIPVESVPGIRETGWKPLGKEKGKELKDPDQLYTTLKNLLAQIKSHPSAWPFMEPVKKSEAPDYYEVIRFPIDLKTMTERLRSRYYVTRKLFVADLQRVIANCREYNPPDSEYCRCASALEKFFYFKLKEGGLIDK
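qHTS, 1536-well. 20nM enzyme, pH 7.5 HEPES/EDTA/Tween-20 buffer; 15 min compound preinc., RT. Start: 75uM H3(1-25), 70uM AcCoA, 50uM ThioGlo1. Read Ex340/Em540 at t=0 (autofluorescence flag) and t=20 min.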
TDP1 cell noCPT = qHTS for Inhibitors of human tyrosyl-DNA phosphodiesterase 1 (TDP1): qHTS in cells in absence of CPT; AID 686978, 2013; Potency, µM (highest dose often 46.2 µM), inactives show at the highest dose activity change, negative = growth inhibition, hits mostly inhibitors; hit rate 15% among 420,000; DT40 Tdp1-/- hTDP1 cells, no CPT, ATP luminescence, 48 h; note: nearly all actives have a fitted effect of over 55% in size
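Luminescent ATP content (CellTiter-Glo) served as the growth readout. Knockout chicken DT40 cells expressing human TDP1 were exposed to compounds without camptothecin for a minimum 48 hr at 37 °C.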
An asterisk follows results filed as active; ? = inconclusive; . = no result given; ! = a repeat was not active; [ ] = remark or other dose. Calls come from the whole dose curve; as a rule, active = well fitted curve in the direction sought with a large enough effect; inconclusive = small, poorly fitted or top-dose-only effect, or another doubt; inactive = no such curve, though single readings can be large; an effect the other way counts as inactive or inconclusive. % is set by controls: 0 for no effect and ±100 for the full control effect; potency is the fitted concentration of half-maximal effect.

SMILES	TDP1 inh	VDR inh	TDP1 cell CPT	PLK1 PBD block	GCN5L2 inh	TDP1 cell noCPT
Cc1ccc(S(=O)(=O)Oc2ccccc2C=C2C(=O)N(C)C(=O)N(C)C2=O)cc1	-5%	?	?	6.7µM*	-20%	?
O=[N+]([O-])c1ccc(-c2ccccc2)c([As](=O)(O)O)c1	0%	-12%	13µM*	-21%	8%	9.2µM*
NC(CP(=O)(O)O)C(=O)O (stereo not given)	13%[56.1 µM]	10%	-2%	.	-5%	-4%
O=C1CC(c2ccc(F)cc2)c2c(c3ccccc3oc2=O)O1 (stereo not given)	2%	-20%	-8%	.	5%	-5%
O=C(NCCCN1CC1)Nc1cccc2ccccc12	.	-3%	1.6µM*	-12%	.	7.3µM*
CCOC(=O)C1=C[C@@H](OC(CC)CC)[C@H](NC(C)=O)[C@@H](N)C1	.	.	-3%	.	.	-16%
Cc1cccc(N2C(=O)NC(=O)/C(=C\C=C\c3ccco3)C2=O)c1	-4%	?	2.9µM*	?	-6%	8.2µM*
Cc1cccc(NC(=O)Oc2ccc(Cl)c3cccnc23)c1	.	.	12µM*	-3%	.	5.2µM*
Nc1ccccc1N=Cc1c(O)n(CCC2=CCCCC2)c(=O)[nH]c1=O	3%	1%	?	-3%	-7%	?
Cc1nn(Cc2ccccc2)c2c1C(c1ccco1)C(C#N)=C(N)O2 (stereo not given)	12%	1%	?	?	?	?
O=C(CN1CCCCC1)c1ccccc1	.	.	-27%	.	.	-15%
O=c1[nH]c2ccccc2n1C1CCN(C(c2nnnn2C2CCCC2)C2CC2)CC1 (stereo not given)	.	.	?	-7%	.	?
CSCCC(c1nnnn1-c1c(C)cccc1C)N1CCC2(CC1)C(=O)NCN2c1ccccc1 (stereo not given)	.	.	23µM*	-12%	.	?
COC(=O)C1=C(c2ccc(OC(F)(F)F)cc2)C[C@@H]2CC[C@H]1N2C(=O)NC(C)C	0%	-15%	16µM*	-10%	-4%	21µM*
CCn1ccnc1CN1CCCC(C(=O)c2cccc(C(F)(F)F)c2)C1 (stereo not given)	5%	-1%	?	-15%	0%	26µM*
CN(C(=O)Oc1ccc(Cl)c2cccnc12)c1ccccc1	6%	-4%	-15%	-7%	-1%	-15%
COCCCn1c(-c2ccc(OC)cc2)cc(C(=O)NC2CCCCCCC2)c1C	3%	-20%	21µM*	-17%	-13%	15µM*
CC(=O)c1ccc(NC2CC(O)C(O)CO2)cc1 (stereo not given)	-4%	11%	-23%	?	-8%	-7%
COC(=O)C1=C(c2cc3ccccc3s2)C[C@@H]2CC[C@H]1N2C(=O)N1CCC(O)CC1	.	7%	15µM*	-5%	.	23µM*
C=CCN1CCc2cccc3c2C1Cc1ccc(O)c(O)c1-3 (stereo not given)	6%	?	13µM*	.	-4%	5.2µM*
Cc1oc2ccc(O)c(CN3CCCCCC3)c2c1C(=O)Nc1cccc(Cl)c1C	6%	-1%	3.7µM*	.	-1%	5.8µM*
C=CCN1C(=O)NC(=O)/C(=C/c2ccc(OC)c(CSc3ccccn3)c2)C1=O	3%	71µM*	?	4.7µM*	-14%	?
Oc1c(Cl)cccc1Cc1cc(Cl)cc(Cl)c1O	.	-15%	?	27µM*	.	21µM*
CC1(C)CCCN1CCC(C(N)=O)(c1ccccc1)c1ccccc1	.	-4%	-8%	-4%	.	-10%
CN1CCN(C(=O)COc2ccc(S(=O)(=O)NCc3ccccc3)cc2Cl)CC1	2%	-9%	-13%	-8%	-30%	3%
SMILES	TDP1 inh	VDR inh	TDP1 cell CPT	PLK1 PBD block	GCN5L2 inh	TDP1 cell noCPT
CC1CCC2[C@@H](C)C(=O)OC3O[C@]4(C)CCC1C32OO4 (stereo not given in full)	.	2%	?	2%	.	7.3µM*
CC(=O)OC1CC(OC2C(O)CC(OC3C(O)CC(OC4CCC5(C)C(CCC6C5CC(O)C5(C)C(C7=CC(=O)OC7)CCC65O)C4)OC3C)OC2C)OC(C)C1OC1OC(CO)C(O)C(O)C1O (stereo not given)	10%	-10%	1.3µM*	-15%	30%	0.65µM*
COc1ccc(CCN(C)Cc2ccc(F)cc2F)cc1OC	3%	-2%	0%	-5%	-8%	-19%
COC(=O)C1=C(c2ccccc2)C[C@@H]2CC[C@H]1N2C(=O)NCCCOC(C)C	.	-6%	2%	-18%	.	-8%
NC(Cc1ccc(F)cc1)c1csc(Nc2ncccn2)n1 (stereo not given)	.	.	7.3µM*	-7%	.	5.8µM*
CCC(=O)C1=C(c2cccc([N+](=O)[O-])c2)N(C(=O)CC)n2c(nnc2C2CCCCC2)S1	0%	6%	3.3µM*	.	-23%	4.1µM*
Nc1ccc(CC(N)c2csc(Nc3ncccn3)n2)cc1 (stereo not given)	.	.	18µM*	-10%	.	10µM*
O=[N+]([O-])c1ccc(Cl)c([N+](=O)[O-])c1	.	-12%	3.7µM*	-25%	-12%	4.6µM*
CC1CN(c2ccc([N+](=O)[O-])c3cccnc23)CC(C)N1 (stereo not given)	2%	6%	-21%	-1%	1%	23µM*
